Reference: PubChem BioAssay AID686979 (National Center for Advancing Translational Sciences (NCATS), 2013)
The campaign covered roughly 420,000 compounds. About 50,000 (12%) were called active. About 26% were inconclusive and are not listed. The sample holds actives, similar compounds and a random draw of the others, so the mix is not that of the screen. Unmarked numbers belong to inactive results. Calls follow the shape of the dose curve; as a rule, active = well fitted inhibition curve with a large enough effect; inconclusive = small, poorly fitted or top-dose-only effect; inactive = flat fitted curve, though single readings scatter.

Experiment: qHTS for Inhibitors of human tyrosyl-DNA phosphodiesterase 1 (TDP1): qHTS in cells in presence of CPT; also: nearly all actives have a fitted effect of over 55% in size
Settings: chicken DT40 Tdp1-/-;hTDP1 cells + 20 nM CPT, ATP luminescence, 48 h; series mostly up to 46.2 µM; activity change, negative = growth inhibition: at the top concentration
How it was run: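 Chicken DT40 Tdp1-/- cells stably complemented with human TDP1 were seeded at 400 cells/well in medium containing 20 nM camptothecin, exposed to pin-transferred compounds, and grown at 37 °C for at least 48 hr. Viability was read as ATP luminescence.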
% is scaled to controls: 0 for no effect and ±100 for the full control effect; potency is read from the fitted curve at half-maximal effect.

| SMILES | activity change, negative = growth inhibition | Potency |
| --- | --- | --- |
| CCCNC(=O)CCc1c(C)nc2c(c(C)nn2-c2ccccc2)c1C | -9.57% | – |
| CC(C)N(c1ccccc1)c1ncnc(NCCC(=O)O)c1[N+](=O)[O-] | -14.3% | – |
| O=C(CN1C(=O)CCS(=O)(=O)c2ccccc21)NCc1ccc(F)cc1 | 2.03% | – |
| O=C(CCNS(=O)(=O)c1ccccc1)NCCCc1ccccc1 | -1.9% | – |
| COc1ccc(C2CC(c3cccs3)Nc3nnnn32)cc1 (stereo not given) | 18.1% | – |
| C#CCCCc1nc2ccccc2c(=O)n1N | 19.6% | – |
| CCOc1ccccc1NC(=O)C1CCCN(S(=O)(=O)c2cn(C)cn2)C1 (stereo not given) | 13.4% | – |
| C=C(C)CNC(=O)c1ccc(OC2CCN(C(=O)COC)CC2)cc1 | -3.36% | – |
| Cc1c(NC(=O)C(C)(C)C)cccc1-c1nc2ccccc2s1 | – | 13 µM (active) |
| CCn1c(SC)nc(O)c(C(c2ccc(OC)c(O)c2)c2c(O)nc(SC)n(CC)c2=O)c1=O | -19% | – |
| CCn1nc(C)c(NC(=O)/C=C/c2ccc(OC)c(COc3ccc(Br)cc3)c2)c1C | – | 16.4 µM (active) |
| CCOc1ccc(-n2cnc3c(=O)[nH]c(N)nc32)cc1 | 2.7% | – |
| Cc1ccc(OCCOCCOc2ccc(Br)cc2/C=N\NC(=O)c2ccncc2)cc1 | – | 18.4 µM (active) |
| CCCN(CC(=O)Nc1ccccc1C)C(=O)c1cc(=O)[nH]c2ccccc12 | 15.5% | – |
| COc1ccc(Cl)cc1NC(=O)CCn1c(=O)c2cccn2c2ccccc21 | – | 20.6 µM (active) |
| O=C(OCc1ccc([N+](=O)[O-])cc1)C1CC(=O)N(Cc2ccccc2Cl)C1 (stereo not given) | -4.97% | – |
| Oc1cccc(C2c3[nH]c4ccccc4c3CCN2Cc2cnn(-c3ccccc3)c2)c1 (stereo not given) | 1.42% | – |
| C[C@H]1CN([C@@H](C)CO)C(=O)c2cc(-c3cccc(F)c3)cnc2O[C@@H]1CN(C)S(C)(=O)=O | 4.29% | – |
| O=C(Nc1cccc(F)c1)c1cc(-c2ccco2)nc2ccccc12 | 1.56% | – |
| Cc1cc(NC(=O)Nc2ccc(Cl)cc2)n(-c2ccccc2)n1 | 1.8% | – |
| Nc1ccc2nn(-c3ccc(Cl)cc3)nc2c1 | – | 6.51 µM (active) |
| N#Cc1ccc(CN2CCCC3(CCN(C(=O)c4ccco4)CC3)C2)cc1 | -0.202% | – |
| COC(C(=O)NCc1ccccc1C)c1ccccc1 (stereo not given) | -4.58% | – |
| Cn1cc(S(=O)(=O)NC(c2ccccc2)c2ccccc2)c(=O)n(C)c1=O | -14.7% | – |
| CN(Cc1ccc(F)cc1)C(=O)COc1ccc2ccccc2c1 | 21.9% | – |
| O=[N+]([O-])c1ccc(N2CCNCC2)cc1NCc1cccnc1 | -7.77% | – |
| Cc1cccc(OCC(=O)NC2CC(C)(C)NC(C)(C)C2)c1 | 8.74% | – |

| SMILES | activity change, negative = growth inhibition | Potency |
| --- | --- | --- |
| CC(C)C(C(=O)NCc1ccco1)N(CC1CCCO1)C(=O)CNS(=O)(=O)c1ccc(F)cc1 (stereo not given) | 1.31% | – |
| COc1cc(OC)c(C(=S)N2CCCC2)cc1OC | -22% | – |
| C/C(CCc1ccccc1)=N\NC(=O)c1ccc(CN2CCOCC2)cc1 | -2.29% | – |
| C[C@H]1CN([C@@H](C)CO)C(=O)CCCn2cc(nn2)CO[C@@H]1CN(C)S(=O)(=O)c1ccc(-n2cccn2)cc1 | -13.4% | – |
| Cc1cnc(NC(=O)CSc2c(Cl)cccc2Cl)s1 | – | 14.6 µM (active) |
| Cc1ccccc1Cn1c(=O)[nH]c2ccccc21 | -15.8% | – |
| COc1ccc(CCNC(=O)COC(=O)C2CC2C)cc1 (stereo not given) | -15.7% | – |
| Cc1c(NC(=O)Nc2ccc(F)c(Cl)c2)c(=O)n(-c2ccccc2)n1C | -2.31% | – |
| O=c1[nH]c(-c2ccccc2)c(-c2ccccc2)[nH]1 | -8.71% | – |
| Cc1ccc(NC(=O)Cn2sc3ccccc3c2=O)cc1 | – | 4.61 µM (active) |
| O=C(CNC(=O)c1ccc(F)cc1)c1ccccc1 | 1.2% | – |
| CC(=O)N/C(=C/c1ccc(Cl)cc1)C(=O)NCCc1c[nH]c2ccccc12 | -13.8% | – |
| CCN(CC)c1ccc(NC(=O)Cn2nc3c(cc2=O)CCCC3)c(C)c1 | -21.6% | – |
| NC(=O)c1cc(-c2cccnc2)nc2ccc(Br)cc12 | -19.6% | – |
| Cc1ccc(Cl)cc1NC(=O)NC1COc2ccccc2C1 (stereo not given) | -8.08% | – |
| CC(C)CC(COCc1ccc(Cl)cc1)N1CCN(C(=O)c2ccc(C(F)(F)F)cc2)CCC1=O (stereo not given) | – | 14.6 µM (active) |
| Cc1c(NC(=O)CSc2nnnn2-c2ccc(C(=O)O)cc2)c(=O)n(-c2ccccc2)n1C | 16.4% | – |
| COc1ccc(-n2nc(C(=O)NCC(=O)N3CCC(C(N)=O)CC3)c3ccccc3c2=O)cc1OC | -4.29% | – |
| C=CCC(NC(=O)Cc1ccccc1)C(=O)NCCC (stereo not given) | -4.46% | – |
| O=C1OC(C(=O)Nc2cccc(Br)c2)Cc2ccccc21 (stereo not given) | 8.89% | – |
| FC(F)(F)c1nnc2ccc(N3CCN(c4ccccc4)CC3)nn12 | -0.987% | – |
| CC(NC(=O)c1ccco1)C(=O)Nc1nc(-c2ccccn2)cs1 (stereo not given) | – | 5.8 µM (active) |
| O=C(NCCc1ccccc1Cl)C1CCC(=O)N(CCCc2ccccc2)C1 (stereo not given) | -29.6% | – |
| C=CCOc1cccc(C2NC(=O)c3ccccc3O2)c1 (stereo not given) | 1.33% | – |
| O=C(CCn1nnc2ccccc21)OCC(=O)c1ccc([N+](=O)[O-])cc1 | -22.6% | – |
| COc1cc(CNCc2ccc(OC)c3ccccc23)cc(OC)c1OC | – | 9.2 µM (active) |
| CC(C)(C)OC(=O)N/N=C/c1ccc(C(=O)O)cc1 | 5.2% | – |

| SMILES | activity change, negative = growth inhibition | Potency |
| --- | --- | --- |
| Cc1ccccc1Nc1nc(N)nc(CSc2ccccc2)n1 | 11.7% | – |
| CC(C)C(=O)N1CC(=O)Nc2ccc(F)cc2C1c1ccc(F)cc1 (stereo not given) | -8.49% | – |
| COc1cc(NC(=O)COc2ccccc2Cl)ccc1NC(=O)C(C)C | -20% | – |
| CC(=O)c1cnc(SCC(=O)O)nc1C | 5.08% | – |
| Cc1ccc2nc3c(cc(C(=O)NCCc4ccccc4)c(=N)n3CC3CCCO3)c(=O)n2c1 (stereo not given) | – | 20.6 µM (active) |
| COc1ccc(CN2CCCC(CNC(=O)c3ccc(F)cc3)C2)cc1OC (stereo not given) | -25.5% | – |
| COc1ccc(Cn2c(=O)[nH]c3cc(C(=O)N4CCN(C(=O)c5ccco5)CC4)ccc3c2=O)cc1 | – | 11.2 µM (active) |
| Cc1ccc(S(=O)(=O)NCCC(=O)NNC(=O)C2COc3ccccc3O2)cc1 (stereo not given) | -4.14% | – |
| CCCCNC(=S)N/N=C1\CCCCc2ccccc21 | – | 23.1 µM (active) |
| CC1Oc2ccccc2N(Cc2cccnc2)C1=O (stereo not given) | 0.567% | – |
| CCOc1ccc(/C=C(\C#N)c2nc3ccccc3c(=O)[nH]2)cc1OC | -12.3% | – |
| O=C(Nc1ccc(NC(=O)c2ccccc2F)cc1)c1ccccc1F | -12.9% | – |
| COc1ccc(Cc2nc3ccc(C(=O)N4CCC(N(C)C)C4)cc3o2)cc1 (stereo not given) | 11.1% | – |
| CCc1nc2ccc(C(=O)N3CCC(O)(Cc4ccccc4)CC3)cn2c1N(C)C(=O)Cc1ccccc1 | -29.7% | – |
| Cn1cccc1C(=O)N1CCC2(CC1)CN(c1cccc(-c3ccccc3)c1)C2 | – | 18.4 µM (active) |
| O=c1cc(-c2ccccc2)nc(N2CCCCC2)[nH]1 | -25.1% | – |
| O=C(OCC(=O)N1CCc2ccccc21)C1CCCN1S(=O)(=O)c1ccc(Cl)cc1 (stereo not given) | -18.7% | – |
| CC(C)N(C(=O)[C@H]1C[C@H](CC(=O)NC(C)(C)C)C(=O)N2CCc3c([nH]c4ccc(Cl)cc34)[C@]12C)C(C)C | – | 7.31 µM (active) |
| COc1cccc(NC(=O)CN(C)C(=O)Cc2ccc(Cl)cc2Cl)c1 | -14.2% | – |
| CCOC(=O)CN1C(=O)C(=O)c2cc(C)ccc21 | – | 8.2 µM (active) |
| CCN(Cc1ccccc1)C(=O)c1cn(-c2cccc(OC)c2)c(=O)c2ccccc12 | – | 18.4 µM (active) |
| Cc1ccccc1CNC(=O)CCCn1nc(C)c2sc3ccccc3c2c1=O | – | 18.4 µM (active) |
| COc1cc(-c2cc3n(C)c(C)c(CCC(=O)Nc4ccc(F)cc4)c(=O)n3n2)cc(OC)c1OC | -2.72% | – |
| CCNC(=S)N1CCN(S(=O)(=O)c2ccc(Cl)s2)CC1 | -23.7% | – |
| CCOC(=O)/C(=C\c1ccc([N+](=O)[O-])cc1)C(=O)c1cc(C(C)=O)c(Nc2ccccc2)s1 | – | 0.58 µM (active) |
| CCOC(=O)c1ccccc1OC(=O)Oc1ccccc1C(=O)OCC | 7.31% | – |
| Cc1ccc(C)c(-n2cc(CN3CCN(C(=O)c4ncn[nH]4)CC3)c(-c3ccccc3)n2)c1 | -39.7% | – |

| SMILES | activity change, negative = growth inhibition | Potency |
| --- | --- | --- |
| CCOC(=O)c1cc(-c2ccc(OC)c(S(=O)(=O)Nc3ccc(OC)cc3OC)c2)on1 | -18% | – |
| CCOc1c(CNCc2ccc(C(=O)O)cc2)cccc1OC | 12.2% | – |
| CCN(C(=O)COC(=O)CCC(=O)c1cccs1)C1CCCCC1 | -12.4% | – |
| Cc1cc(C)n(-c2ccc(C(=O)O)cc2[N+](=O)[O-])n1 | 14.8% | – |
| CCOc1ccc(N2C(=O)Nc3ccccc3C2(O)C(=O)NCc2ccco2)cc1 (stereo not given) | -10.1% | – |
| Cc1cc(CNC(=O)c2cccc([N+](=O)[O-])c2)c2ccccc2n1 | -21.3% | – |
| CC(C)C[C@H](NC(=O)C1CCC(CNC(=O)[C@@H]2CCCN2C(=O)OC(C)(C)C)CC1)C(=O)O (stereo not given in full) | 29.8% | – |
| COc1ccc(C(=O)N2CCC(C(=O)Nc3ccc(C)cc3)CC2)cc1 | – | 18.4 µM (active) |
| Cc1cc(C)cc(OCC(=O)Nc2cc(NC(=O)COc3cc(C)cc(C)c3)cc(C(=O)O)c2)c1 | -4.62% | – |
| Cc1ccc2c(C)c(C(=O)N3CCN(c4ccncc4)CC3)oc2c1C | – | 23.1 µM (active) |
| CCCNC(=O)C1(C)CCCN(Cc2c(C)nn(-c3ccccc3)c2C)C1 (stereo not given) | -11.8% | – |
| Cc1ccccc1N(C(=O)Cc1cccs1)C(C(=O)NC1CCCCC1)c1cn(C)nc1C (stereo not given) | -25.4% | – |
| CCCN(Cc1cc2cccc(C)c2[nH]c1=O)S(C)(=O)=O | -2.17% | – |
| Cc1nc2ccccc2c(=O)n1Cc1ccc([N+](=O)[O-])cc1 | -21.5% | – |
| Cc1cc(C)c2c3c(sc2n1)C(c1ccccc1)C(C#N)=C(N)O3 (stereo not given) | -20.3% | – |
| Cc1ccnc(NC(=O)CCCOc2ccccc2)c1 | 2.35% | – |
| Cc1nc(CN(C)C(=O)CC2C(=O)NCCN2Cc2ccc(F)cc2)cs1 (stereo not given) | 1.54% | – |
| COC(=O)C1=CO[C@@H](O[C@@H]2O[C@H](CO)[C@@H](O)[C@H](O)[C@H]2O)C2C1C[C@H](O)[C@@H]2C (stereo not given in full) | 6.92% | – |
| COCCCn1c(=O)/c(=C/c2ccccc2OC(C)C)s/c1=C(\C#N)C(=O)Nc1ccc(C(=O)O)cc1 | – | 20.6 µM (active) |
| C[C@H]1CCC(=O)N([C@H](CSc2ccccc2)Cc2ccccc2)CC1 | -13.2% | – |
| COc1cc(OC)cc(C(=O)NNC(=O)CNC(=O)c2ccc(Br)o2)c1 | 21.2% | – |
| O=C(CN(C(=O)c1nsc(Cl)c1Cl)c1cccc(F)c1)NC1CCCC1 | 8.99% | – |
| CCOc1ncccc1C(=O)Nc1ccc2c(c1)OCCO2 | -27.3% | – |
| CSc1ccccc1NC(=O)C(C)N1C(=O)c2ccccc2S1(=O)=O (stereo not given) | 17% | – |
